# Laboratory results as given in PubChem BioAssay (NCI).
# About 79,000 compounds went through this panel and 15% of them were active in at least one assay; those are over-represented in the sample as a whole. Unmarked numbers belong to inactive results. Active and inactive are the calls of the source. No stated cut-off is given here; in the data, active means growth inhibition above about 70%; inactive means the rest.
# Experiments:
# [1] = NCI Yeast Anticancer Drug Screen. Data for the rad52 strain (AID 147);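 further: 0% = growth of vehicle-treated control cultures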; conditions: S. cerevisiae rad52 mutant growth inhibition, active compounds read high
# How it was run: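 Vehicle-treated cultures served as the reference for growth inhibition of compound-exposed yeast bearing a DNA repair mutation.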
# [2] = NCI Yeast Anticancer Drug Screen. Data for the wt1 strain (AID 149);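 further: 0% = growth of vehicle-treated wt1 cultures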; conditions: S. cerevisiae wt1 strain (SPY 50644) growth inhibition, active compounds read high
# How it was run: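 The wt1 strain was treated with compounds, and growth was compared with vehicle-treated cultures to give inhibition.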
# [3] = NCI Yeast Anticancer Drug Screen. Data for the rad50EPP+ strain (AID 151);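 further: 0% = growth of vehicle-treated control cultures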; conditions: S. cerevisiae rad50 mutant strain, active compounds read high
# How it was run: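 In this screen, rad50EPP+ yeast were exposed to compounds. Growth inhibition was scored against vehicle-treated controls.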
# [4] = NCI Yeast Anticancer Drug Screen. Data for the mgt1 strain (AID 153); conditions: S. cerevisiae mgt1 mutant growth inhibition, active compounds read high
# How it was run: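 mgt1 strain exposed; growth vs vehicle control recorded as inhibition.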
# [5] = NCI Yeast Anticancer Drug Screen. Data for the rad50 strain (AID 155);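 further: 0% = growth of vehicle-only cultures of the same strain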; conditions: S. cerevisiae rad50 strain growth inhibition, active compounds read high
# How it was run: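 Cells are treated with compound, grown, and their growth is then scored against vehicle-only cultures of the same repair-deficient yeast strain.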
# [6] = NCI Yeast Anticancer Drug Screen. Data for the mec2-1 strain (AID 157); conditions: S. cerevisiae mec2-1 strain, active compounds read high
# How it was run: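 Vehicle-treated cultures served as reference for growth inhibition of compound-exposed mec2-1 yeast.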
# [7] = NCI Yeast Anticancer Drug Screen. Data for the rad14 strain (AID 159);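 further: 0% = growth of vehicle-treated control cultures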; conditions: S. cerevisiae rad14 strain growth inhibition, active compounds read high
# How it was run: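 Readout: yeast growth inhibition, referenced to vehicle-only cultures. Strain bears a defined alteration in DNA damage repair.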
# [8] = NCI Yeast Anticancer Drug Screen. Data for the sgs1 mgt1 strain (AID 161);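 further: 0% = growth of cultures given vehicle only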; conditions: S. cerevisiae sgs1 mgt1 strain, active compounds read high
# How it was run: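 Read-out: growth inhibition vs vehicle controls. Cells: mutant yeast strain deficient in DNA damage repair.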
# [9] = NCI Yeast Anticancer Drug Screen. Data for the cln2 rad14 strain (AID 165);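 further: 0% = growth equal to vehicle treated cultures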; conditions: S. cerevisiae cln2 rad14 strain, active compounds read high
# How it was run: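 Each compound was tested on cln2 rad14 yeast. Inhibition of growth was calculated against vehicle-exposed controls.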
# [10] = NCI Yeast Anticancer Drug Screen. Data for the bub3 strain (AID 167); conditions: S. cerevisiae bub3 mutant strain, active compounds read high
# How it was run: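 Part of a panel of yeast mutants defective in DNA damage repair or cell cycle regulation. Each strain is grown with compound, and inhibition is calculated relative to solvent-treated cultures.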
# [11] = NCI Yeast Anticancer Drug Screen. Data for the wt2 strain (AID 169);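 further: 0% = growth of vehicle-treated yeast cultures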; conditions: S. cerevisiae wt2 strain growth inhibition, active compounds read high
# How it was run: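 Inhibition of yeast growth was determined after compound treatment, normalised to controls receiving only vehicle.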
# [12] = NCI Yeast Anticancer Drug Screen. Data for the mlh1 strain (AID 171);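 further: 0% = growth of vehicle-treated control cultures of the same strain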; conditions: S. cerevisiae mlh1 strain growth inhibition, active compounds read high
# How it was run: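 Vehicle-normalised growth inhibition of a repair- or checkpoint-altered yeast strain following compound treatment.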
# [13] = NCI Yeast Anticancer Drug Screen. Data for the mlh1 rad18 strain (AID 175); conditions: S. cerevisiae mlh1 rad18 strain growth inhibition, active compounds read high
# How it was run: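 Vehicle-treated cultures served as the reference for growth inhibition in a yeast strain carrying DNA damage repair alterations exposed to each compound.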
# [14] = NCI Yeast Anticancer Drug Screen. Data for the sgs1 strain (AID 173);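 further: 0% = growth of vehicle-only control cultures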; conditions: S. cerevisiae sgs1 mutant, active compounds read high
# How it was run: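 Screen format: yeast with repair or checkpoint alterations, compound exposure, growth read relative to vehicle.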
# [15] = NCI Yeast Anticancer Drug Screen. Data for the rad18 strain (AID 177); conditions: S. cerevisiae rad18 mutant growth inhibition, active compounds read high
# How it was run: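 Test articles were incubated with altered yeast defective in DNA damage repair. Results are given as inhibition of growth versus vehicle.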
# [16] = at 5.0 µM (retest, dose inferred, filed as 0.5)
# [17] = at 50.0 µM (retest, dose inferred, filed as 5.0)
smiles,measurement,setting,value
CCN(CC)CCNc1ccc([N+](=O)[O-])c2nc3ccc(OC)cc3c(N)c12,growth inhibition,[1]; at 1.2 µM,-23%
same,growth inhibition,[1]; at 3.7 µM,-13%
same,growth inhibition,[1]; at 11.0 µM,19%
same,growth inhibition,[1]; at 33.0 µM,74% (active)
same,growth inhibition,[1]; at 100.0 µM,90% (active)
same,growth inhibition,[2]; at 1.2 µM,-8%
same,growth inhibition,[2]; at 3.7 µM,-14%
same,growth inhibition,[2]; at 11.0 µM,-17%
same,growth inhibition,[2]; at 33.0 µM,-6%
same,growth inhibition,[2]; at 100.0 µM,54%
same,growth inhibition,[3]; at 1.2 µM,11%
same,growth inhibition,[3]; at 3.7 µM,7%
same,growth inhibition,[3]; at 11.0 µM,30%
same,growth inhibition,[3]; at 33.0 µM,69%
same,growth inhibition,[3]; at 100.0 µM,79% (active)
same,growth inhibition,[4]; at 1.2 µM,-20%
same,growth inhibition,[4]; at 3.7 µM,-20%
same,growth inhibition,[4]; at 11.0 µM,-16%
same,growth inhibition,[4]; at 33.0 µM,15%
same,growth inhibition,[4]; at 100.0 µM,73% (active)
same,growth inhibition,[5]; at 1.2 µM,-3%
same,growth inhibition,[5]; at 3.7 µM,-2%
same,growth inhibition,[5]; [16],13%
same,growth inhibition,[5]; at 11.0 µM,35%
same,growth inhibition,[5]; at 33.0 µM,79% (active)
same,growth inhibition,[5]; [17],89% (active)
same,growth inhibition,[5]; at 50.0 µM,48.4%
same,growth inhibition,[5]; at 100.0 µM,93% (active)
same,growth inhibition,[6]; at 1.2 µM,-24%
same,growth inhibition,[6]; at 3.7 µM,-19%
same,growth inhibition,[6]; [16],-5%
same,growth inhibition,[6]; at 11.0 µM,-8%
same,growth inhibition,[6]; at 33.0 µM,5%
same,growth inhibition,[6]; [17],21%
same,growth inhibition,[6]; at 50.0 µM,-26.1%
same,growth inhibition,[6]; at 100.0 µM,42%
same,growth inhibition,[7]; at 1.2 µM,-34%
same,growth inhibition,[7]; at 3.7 µM,-29%
same,growth inhibition,[7]; at 11.0 µM,-19%
same,growth inhibition,[7]; at 33.0 µM,28%
same,growth inhibition,[7]; at 100.0 µM,88% (active)
same,growth inhibition,[8]; [16],-12%
same,growth inhibition,[8]; [17],48%
same,growth inhibition,[8]; at 50.0 µM,58.4%
same,growth inhibition,[9]; [16],3%
same,growth inhibition,[9]; [17],33%
same,growth inhibition,[9]; at 50.0 µM,6.25%
same,growth inhibition,[10]; at 1.2 µM,-23%
same,growth inhibition,[10]; at 3.7 µM,-16%
same,growth inhibition,[10]; [16],-24%
same,growth inhibition,[10]; at 11.0 µM,-36%
same,growth inhibition,[10]; at 33.0 µM,-17%
same,growth inhibition,[10]; [17],18%
same,growth inhibition,[10]; at 50.0 µM,-0.6%
same,growth inhibition,[10]; at 100.0 µM,64%
same,growth inhibition,[11]; at 1.2 µM,15%
same,growth inhibition,[11]; at 3.7 µM,6%
same,growth inhibition,[11]; at 11.0 µM,10%
same,growth inhibition,[11]; at 33.0 µM,28%
same,growth inhibition,[11]; at 100.0 µM,70% (active)
same,growth inhibition,[12]; at 1.2 µM,-2%
same,growth inhibition,[12]; at 3.7 µM,4%
same,growth inhibition,[12]; at 11.0 µM,5%
same,growth inhibition,[12]; at 33.0 µM,27%
same,growth inhibition,[12]; at 100.0 µM,85% (active)
same,growth inhibition,[13]; [16],-22%
same,growth inhibition,[13]; [17],86% (active)
same,growth inhibition,[13]; at 50.0 µM,68%
O=C(O)CNc1ccc(Cl)c(Cl)c1,growth inhibition,[1]; at 1.2 µM,-2%
same,growth inhibition,[1]; at 3.7 µM,0%
same,growth inhibition,[1]; at 11.0 µM,14%
same,growth inhibition,[1]; at 33.0 µM,77% (active)
same,growth inhibition,[1]; at 100.0 µM,98% (active)
same,growth inhibition,[2]; at 1.2 µM,-3%
same,growth inhibition,[2]; at 3.7 µM,-6%
same,growth inhibition,[2]; at 11.0 µM,-6%
same,growth inhibition,[2]; at 33.0 µM,25%
same,growth inhibition,[2]; at 100.0 µM,98% (active)
same,growth inhibition,[3]; at 1.2 µM,-2%
same,growth inhibition,[3]; at 3.7 µM,1%
same,growth inhibition,[3]; at 11.0 µM,6%
same,growth inhibition,[3]; at 33.0 µM,22%
same,growth inhibition,[3]; at 100.0 µM,43%
same,growth inhibition,[4]; at 1.2 µM,-2%
same,growth inhibition,[4]; at 3.7 µM,-4%
same,growth inhibition,[4]; at 11.0 µM,-6%
same,growth inhibition,[4]; at 33.0 µM,32%
same,growth inhibition,[4]; at 100.0 µM,99% (active)
same,growth inhibition,[5]; at 1.2 µM,-2%
same,growth inhibition,[5]; at 3.7 µM,6%
same,growth inhibition,[5]; [16],-7%
same,growth inhibition,[5]; at 11.0 µM,13%
same,growth inhibition,[5]; at 33.0 µM,75% (active)
same,growth inhibition,[5]; [17],18%
same,growth inhibition,[5]; at 50.0 µM,78.2% (active)
same,growth inhibition,[5]; at 100.0 µM,98% (active)
same,growth inhibition,[6]; at 1.2 µM,-10%
same,growth inhibition,[6]; at 3.7 µM,-1%
same,growth inhibition,[6]; [16],-7%
same,growth inhibition,[6]; at 11.0 µM,-8%
same,growth inhibition,[6]; at 33.0 µM,38%
same,growth inhibition,[6]; [17],30%
same,growth inhibition,[6]; at 50.0 µM,57.2%
same,growth inhibition,[6]; at 100.0 µM,99% (active)
same,growth inhibition,[7]; at 1.2 µM,-6%
same,growth inhibition,[7]; at 3.7 µM,-7%
same,growth inhibition,[7]; at 11.0 µM,-7%
same,growth inhibition,[7]; at 33.0 µM,48%
same,growth inhibition,[7]; at 100.0 µM,98% (active)
same,growth inhibition,[8]; [16],-6%
same,growth inhibition,[8]; [17],22%
same,growth inhibition,[8]; at 50.0 µM,38.4%
same,growth inhibition,[9]; [16],10%
same,growth inhibition,[9]; [17],1%
same,growth inhibition,[9]; at 50.0 µM,84.2% (active)
same,growth inhibition,[10]; at 1.2 µM,-9%
same,growth inhibition,[10]; at 3.7 µM,-12%
same,growth inhibition,[10]; [16],-8%
same,growth inhibition,[10]; at 11.0 µM,5%
same,growth inhibition,[10]; at 33.0 µM,67%
same,growth inhibition,[10]; [17],17%
same,growth inhibition,[10]; at 50.0 µM,87.3% (active)
same,growth inhibition,[10]; at 100.0 µM,98% (active)
same,growth inhibition,[11]; at 1.2 µM,-5%
same,growth inhibition,[11]; at 3.7 µM,-5%
same,growth inhibition,[11]; at 11.0 µM,-6%
same,growth inhibition,[11]; at 33.0 µM,78% (active)
same,growth inhibition,[11]; at 100.0 µM,99% (active)
same,growth inhibition,[12]; at 1.2 µM,-2%
same,growth inhibition,[12]; at 3.7 µM,1%
same,growth inhibition,[12]; at 11.0 µM,2%
same,growth inhibition,[12]; at 33.0 µM,71% (active)
same,growth inhibition,[12]; at 100.0 µM,99% (active)
same,growth inhibition,[14]; at 1.2 µM,-3%
same,growth inhibition,[14]; at 3.7 µM,-5%
same,growth inhibition,[14]; at 11.0 µM,4%
same,growth inhibition,[14]; at 33.0 µM,74% (active)
same,growth inhibition,[14]; at 100.0 µM,98% (active)
same,growth inhibition,[15]; at 1.2 µM,-2%
same,growth inhibition,[15]; at 3.7 µM,-4%
same,growth inhibition,[15]; at 11.0 µM,2%
same,growth inhibition,[15]; at 33.0 µM,76% (active)
same,growth inhibition,[15]; at 100.0 µM,98% (active)
